Test results reported in PubChem BioAssay (NCATS).
Activity calls are given as the source filed them. Calls come from the whole dose curve; as a rule, active = well fitted inhibition curve with a large enough effect; inconclusive = small, poorly fitted or top-dose-only effect; inactive = flat fitted curve, though single readings scatter.

Test system: Nanoluciferase (engineered Oplophorus gracilirostris luciferase)
Test: Primary Nanoluciferase (NLuc) qHTS assay for identification of artifact compounds. (AID 1845222);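 note: 0% = DMSO and -100% = no enzyme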
Conditions: NLuc-conditioned medium, Nano-Glo luminescence, 5 min; series mostly up to 54.1 µM; activity, negative = inhibition: at the top concentration
How it was run: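 Compounds are pinned into diluted (1:55) conditioned medium of NLuc-expressing S16 cells and held 15 min at room temperature protected from light. Nano-Glo substrate follows, and luminescence is read 5 min later.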

Row | Structure (SMILES) | activity, negative = inhibition
1 | COc1cc2nc(=NC(=O)c3cccnc3)n3c(c2cc1OC)NCC3 | -0.117% (inactive)
2 | CCOC(=O)C(CCc1ccccc1)NC1CCCN2CCCC(C(=O)O)N2C1=O (stereo not given) | 4.57% (inactive)
3 | Cc1ccccc1N1CCN(S(=O)(=O)C[C@]23CC[C@H](C[C@@H]2NC(=O)[C@@H](N)CCS(C)(=O)=O)C3(C)C)CC1 | 1.44% (inactive)
4 | COC(=O)C1(C)CCCC2(C)c3ccc(C(C)C)cc3C(O)C(O)C12 (stereo not given) | 0.933% (inactive)
5 | COC(O)(CC(C)C)C1Oc2cc(C)[nH]c(=O)c2O1 (stereo not given) | -1.14% (inactive)
6 | O=C(NC1Cc2ccccc2N(C[C@@H](O)CO)C1=O)c1cc2cc(Cl)sc2[nH]1 (stereo not given in full) | -1.45% (inactive)
7 | Cc1occc(=O)c1O[C@@H]1O[C@H](CO[C@@H]2OC[C@](O)(CO)[C@H]2O)[C@@H](O)[C@H](O)[C@H]1O | 3.64% [at 25.7 µM] (inactive)
8 | C=C1C(=O)O[C@@H]2/C=C(\C)CC/C=C(\C(=O)O[C@@H]3O[C@H](CO)[C@@H](O)[C@H](O)[C@H]3O)CC[C@@H]12 | -2.97% [at 25.7 µM] (inactive)
9 | CCCSc1nc(NC2CC2c2ccc(F)c(F)c2)c2nnn(C3CC(OCCO)C(O)C3O)c2n1 (stereo not given) | 0% (inactive)
10 | CCCCCOC(=O)Nc1nc(=O)n(C2O[C@H](C)[C@@H](O)[C@H]2O)cc1F (stereo not given in full) | 3.25% (inactive)
11 | CN(C)CCC[C@]1(c2ccc(F)cc2)OCc2cc(C#N)ccc21 | 4.09% (inactive)
12 | CCCCC(=O)N1c2ccccc2NC2=C(C(=O)CCC2)C1c1ccccc1Cl (stereo not given) | -19.9% (inactive)
13 | C[C@@H]1CC[C@]2(C(=O)O[C@@H]3O[C@H](CO[C@@H]4O[C@H](CO)[C@@H](O[C@@H]5O[C@@H](C)[C@H](O)[C@@H](O)[C@H]5O)[C@H](O)[C@H]4O)[C@@H](O)[C@H](O)[C@H]3O)CC[C@]3(C)C(=CCC4[C@@]5(C)C[C@@H](O)[C@H](O)[C@@](C)(CO)C5CC[C@]43C)C2[C@H]1C (stereo not given in full) | 0% [at 11.6 µM] (inactive)
14 | Nc1ncnc2c1c(COc1cccc(Cl)c1)nn2C1CCOCC1 | 1.13% (inactive)
15 | Cc1ccc2[nH]c(=O)c(C3=NN(C(=O)CCC(=O)O)C(c4ccc(Br)cc4)C3)c(-c3ccccc3)c2c1 (stereo not given) | -8.59% (inactive)
